# In the supplement of paper PMC10670038:
# Structures can show the parent of a compound that is named as a salt. ± gives the standard deviation of the averaged measurements. Whole data set: some 2,000 compounds, median “relative cell viability vs DMSO, compound alone” near 1.1, cut for the lowest 2% near 0.29. Many of the other results were omitted from the sample, so the lowest values are more common in it than they were.
# Tested on: TE10
# Experiment: relative cell viability vs DMSO, compound alone (fraction); TE10 is an esophageal squamous carcinoma line; higher = less cytotoxic
# Conditions: 2 µM; 48 h
# Description: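 TE10 ESCC cells (1,000/well, 384-well plates) were treated with Selleck bioactive library compounds at 2 uM alone for 48 h. Viability was read by CellTiter-Glo and expressed relative to DMSO wells. Two technical replicates (A, B).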
row,Structure (SMILES),relative cell viability
1,C[C@H](N[C@@H](CCc1ccccc1)C(=O)O)C(=O)N1CCC[C@H]1C(=O)O [Enalaprilat Dihydrate],1.12 ± 0.029
2,CC(C)CC(CC(=O)NO)C(=O)N[C@@H](Cc1ccc2ccccc2c1)C(=O)N[C@@H](C)C(=O)NCCN (stereo partly specified),1.04 ± 0.077
3,COC(=O)[C@H](Cc1ccccc1)NC(=O)[C@@H](N)CC(=O)O [Aspartame],1.06 ± 0.036
4,CC(=O)NC(Cc1ccc(O)cc1)C(=O)NC(CCCN=C(N)N)C(=O)NC(Cc1ccccc1)C(N)=O (stereo unspecified),0.828 ± 0.052
5,O=C(Cc1ccc(-c2ccc(OCCN3CCOCC3)cc2)cn1)NCc1ccccc1,0.816 ± 0.05
6,COC[C@H](NC(=O)c1cnc(C)s1)C(=O)N[C@@H](COC)C(=O)N[C@@H](Cc1ccccc1)C(=O)[C@@]1(C)CO1 [Oprozomib (ONX 0912)],0.0586 ± 0.0043
7,CC(C)c1nc(CN(C)C(=O)N[C@@H](CCN2CCOCC2)C(=O)N[C@H](CC[C@H](Cc2ccccc2)NC(=O)OCc2cncs2)Cc2ccccc2)cs1 [Cobicistat (GS-9350)],1.11 ± 0.05
8,CC(C)C[C@H](NC(=O)[C@H](CCc1ccccc1)NC(=O)CN1CCOCC1)C(=O)N[C@@H](Cc1ccccc1)C(=O)N[C@@H](CC(C)C)C(=O)[C@@]1(C)CO1 [Carfilzomib (PR-171)],0.0894 ± 0.0027
9,COc1ccc(C[C@H](NC(=O)[C@H](C)NC(=O)CN2CCOCC2)C(=O)N[C@@H](Cc2ccccc2)C(=O)[C@@]2(C)CO2)cc1,0.0804 ± 0.0014
10,O=C(NCC1(c2nc(-c3ccccc3)cs2)CCOCC1)c1cccc(-c2noc(C(F)(F)F)n2)c1,0.8055 ± 0.0031
11,C/C(=N\NC(=O)c1cccc(S(=O)(=O)N2CCOCC2)c1)c1cc(Cl)ccc1O,0.87899 ± 0.00067
12,CC1(COc2ccc3c(c2)ncn3-c2ccc3cccc(N4CCC(N)CC4)c3n2)COC1,1.1 ± 0.033
13,O=C(NCc1ccc(Oc2ccccc2)cc1)c1nc(-c2cc(Br)c(O)c(Br)c2)no1,1.17 ± 0.012
14,CNC(=C[N+](=O)[O-])NCCSCc1csc(CN(C)C)n1 [Nizatidine],1.08 ± 0.056
15,CC(=O)N[C@H]1[C@H]([C@H](O)[C@H](O)CO)OC(C(=O)O)=C[C@@H]1NC(=N)N [Zanamivir],1.13 ± 0.049
16,CO/N=C(\C(=O)N[C@@H]1C(=O)N2C(C(=O)OCOC(=O)C(C)(C)C)=C(/C=C\c3scnc3C)CS[C@H]12)c1csc(N)n1 [Cefditoren Pivoxil],0.991 ± 0.099
17,C[C@]12C=CC(=O)C=C1CC[C@H]1[C@@H]3C[C@@H](O)[C@](O)(C(=O)CO)[C@@]3(C)C[C@H](O)[C@@]12F [Triamcinolone],0.9665 ± 0.0039
18,OC[C@@H](O)[C@@H](O)[C@@H](O)CO [Ribitol],1.126 ± 0.0056
19,CC1=CC(=O)c2ccccc2C1=O [Menadione],0.981 ± 0.01
20,CC(C)(C)C(=O)Nc1ccc2c(c1)C(=O)C(=O)c1ccccc1-2,0.0653 ± 0.0041
21,CC(=O)Nc1ccccc1 [Acetanilide],0.976 ± 0.25
22,O=C(Nc1cccc(C(F)(F)F)c1)Nc1cc(S(=O)(=O)NC2CC2)ccc1-c1ccsc1,0.982 ± 0.031
23,Cn1c2ccccc2c2c3c(c4c5ccccc5n(CCC#N)c4c21)CNC3=O,1 ± 0.081
24,CN1CCc2nc(C(=O)N[C@@H]3C[C@@H](C(=O)N(C)C)CC[C@@H]3NC(=O)C(=O)Nc3ccc(Cl)cn3)sc2C1 [Edoxaban],1.09 ± 0.014

row,Structure (SMILES),relative cell viability
1,NC(=O)C1CCCc2c1[nH]c1ccc(Cl)cc21 (stereo unspecified) [EX 527 (Selisistat)],0.983 ± 0.2
2,CCOC(=O)c1ccc(NC(=O)O[C@H]2[C@H](OC(=O)Nc3ccc4c(c3)OCO4)[C@@H](OC(=O)Nc3ccc4c(c3)OCO4)[C@@H](OC)O[C@@H]2CO)cc1,1.16 ± 0.047
3,Cn1cc(-c2ccc3ncc(Cc4ccc5ncccc5c4)n3n2)cn1,1.13 ± 0.055
4,COc1nc(N)nc2c1ncn2[C@@H]1O[C@H](CO)[C@@H](O)[C@@H]1O [Nelarabine],1.11 ± 0.05
5,COc1ccc(C[C@H](N)C(=O)N[C@H]2[C@@H](O)[C@H](n3cnc4c(N(C)C)ncnc43)O[C@@H]2CO)cc1 [Puromycin 2HCl],0.133 ± 0.042
6,CNc1ncnc2c1ncn2[C@@H]1O[C@H](CO)[C@@H](O)[C@H]1O [N6-methyladenosine (m6A)],0.9679 ± 0.0062
7,CN(C)Cc1cccc(N=C(c2ccccc2)c2c(O)[nH]c3cc(C(=O)N(C)C)ccc23)c1,0.903 ± 0.035
8,COc1cc2c(NC3CCN(CC4CCCCC4)CC3)nc(N3CCCN(C(C)C)CC3)nc2cc1OCCCN1CCCCC1,1 ± 0.13
9,O=C(O)CCCC[C@@H]1SC[C@@H]2NC(=O)N[C@@H]21 [Biotin (Vitamin B7)],0.999 ± 0.036
10,CN[C@@H]1[C@H](O)[C@H](NC)[C@H]2O[C@@]3(O)C(=O)C[C@@H](C)O[C@H]3O[C@@H]2[C@H]1O [Spectinomycin HCl],1.03 ± 0.12
11,CN(C)c1cc(NC(=O)CNC(C)(C)C)c(O)c2c1CC1CC3C(N(C)C)C(=O)C(C(N)=O)=C(O)C3(O)C(=O)C1=C2O (stereo unspecified) [Tigecycline],1.111 ± 0.0089
12,O=C(C=Cc1ccccc1)NC(NC(=S)Nc1ccc(Cl)cc1)C(Cl)(Cl)Cl (stereo unspecified),1.07 ± 0.03
13,Cn1cc(/C=C/C(=O)c2cccc(F)c2)cc1/C=C/C(=O)NO,1.11 ± 0.077
14,O=C(/C=C/c1cccc(S(=O)(=O)Nc2ccccc2)c1)NO [Belinostat (PXD101)],0.216 ± 0.0062
15,CC(=O)Oc1cc2c(s1)CCN(C(C(=O)C1CC1)c1ccccc1F)C2 (stereo unspecified) [Prasugrel],1.139 ± 0.0097
16,COc1cc(Nc2ncc(F)c(Nc3ccc4c(n3)NC(=O)C(C)(C)O4)n2)cc(OC)c1OC [R406 (free base)],0.844 ± 0.051
17,COc1cc(Nc2ncc(F)c(Nc3ccc4c(n3)NC(=O)C(C)(C)O4)n2)cc(OC)c1OC,0.96 ± 0.015
18,Cc1c(C(=O)Nc2ccc(N3CCC(N4CCOCC4)CC3)c(C#N)c2)cnn1-c1ccc(Cl)cc1,1.08 ± 0.024
19,Cc1c(C(=O)Nc2ccc(Oc3ccnc4[nH]cc(-c5ccccc5)c34)c(F)c2)c(=O)n(-c2ccc(F)cc2)n1C,1 ± 0.027
20,Nc1nc(N)c(N=O)c(OCC2CCCCC2)n1,1.03 ± 0.023
21,O=C(Cc1ccccc1)Nc1nnc(CCSCCc2nnc(NC(=O)Cc3ccccc3)s2)s1,0.866 ± 0.049
22,CCCc1nn(C)c2c(=O)[nH]c(-c3cc(S(=O)(=O)N4CCN(C)CC4)ccc3OCC)nc12 [Sildenafil Citrate],1.2 ± 0.029
23,CC(C)(C)c1ccc(S(=O)(=O)/C=C/C#N)cc1,0.0635 ± 0.0029
24,Cc1ccc(S(=O)(=O)C=CC#N)cc1,0.063 ± 0.0047

row,Structure (SMILES),relative cell viability
1,CNc1nc(-c2ccc3c(N)n[nH]c3c2)cc(N2C[C@@H](C(=O)NC3CCCCC3)CC[C@H]2C)n1,1.05 ± 0.037
2,COc1c(N2C[C@@H]3CCCN[C@@H]3C2)c(F)cc2c(=O)c(C(=O)O)cn(C3CC3)c12 [Moxifloxacin HCl],1.18 ± 0.016
3,C[C@]12CC[C@@H]3c4ccc(O)cc4CC[C@H]3[C@@H]1CC[C@@H]2OC(=O)CCC1CCCC1 [Estradiol Cypionate],1.13 ± 0.085
4,Cn1cc(-c2[nH]c3cc(NC(=O)[C@H](N)C4CCCCC4)cc4c3c2C=NNC4=O)cn1,1.05 ± 0.075
5,CCOc1cc([C@@H](CS(C)(=O)=O)N2C(=O)c3cccc(NC(C)=O)c3C2=O)ccc1OC,0.887 ± 0.18
6,CC(C)c1nc(CN(C)C(=O)N[C@H](C(=O)N[C@@H](Cc2ccccc2)C[C@H](O)[C@H](Cc2ccccc2)NC(=O)OCc2cncs2)C(C)C)cs1 [Ritonavir],1.13 ± 0.062
7,CCCC[C@@H](C=O)NC(=O)[C@H](CC(C)C)NC(=O)OCc1ccccc1 [Calpeptin],1 ± 0.021
8,CC(NC(=O)C(Cc1ccccc1)NC(=O)OCc1ccccc1)C(=O)CF (stereo unspecified),1.14 ± 0.064
9,CC(C)C[C@@H](C=O)NC(=O)[C@H](CC(C)C)NC(=O)[C@H](CC(C)C)NC(=O)OCc1ccccc1,0.0786 ± 0.0013
10,CCCCC(=O)O[C@]1(C(=O)CO)[C@@H](C)C[C@H]2[C@@H]3CCC4=CC(=O)C=C[C@]4(C)[C@@]3(F)[C@@H](O)C[C@@]21C [Betamethasone valerate (Betnovate)],0.865 ± 0.078
11,COc1cc(Nc2nc3ccccc3nc2NS(=O)(=O)c2ccc(NC(=O)c3ccc(C)c(OC)c3)cc2)cc(OC)c1,1.15 ± 0.067
12,O=C(c1cn(Cc2cncn2Cc2ccc(Br)cc2)cc1-c1cccc2ccccc12)N1CCOCC1,0.958 ± 0.015
13,CCc1cc(/C(C)=N/OCc2ccc(C3CCCCC3)c(C(F)(F)F)c2)ccc1CN1CC(C(=O)O)C1 [BAF312 (Siponimod)],1.1 ± 0.07
14,O=C(O)c1cc(/N=N/c2ccc(O)c(C(=O)O)c2)ccc1O [Olsalazine Sodium],1.12 ± 0.12
15,CC(=O)N[C@@H](CC(C)C)C(=O)N[C@@H](CC(C)C)C(=O)N[C@H](C=O)CCCNC(=N)N [Leupeptin Hemisulfate],1.09 ± 0.015
16,CC(C)CCNC(=O)[C@H](CC(C)C)NC(=O)[C@H]1O[C@@H]1C(=O)O [Loxistatin Acid (E-64C)],1.1 ± 0.019
17,CCCCC(C=O)NC(=O)C(CC(C)C)NC(=O)C(CC(C)C)NC(C)=O (stereo unspecified),0.266 ± 0.011
18,Cc1ccc(C(=O)Nc2cccc(C(F)(F)F)c2)cc1Nc1nc(-c2cccnc2)nc2c1cnn2C,1.13 ± 0.043
19,Cc1cnc(NC(=O)C2=C(O)c3ccccc3S(=O)(=O)N2C)s1 [Meloxicam],1.11 ± 0.045
20,CC(=O)O[C@]1(C(C)=O)CC[C@H]2[C@@H]3C[C@H](C)C4=CC(=O)C=C[C@]4(C)[C@@]3(F)[C@@H](O)C[C@@]21C [Fluorometholone Acetate],0.914 ± 0.099
21,CCCCC(=O)O[C@H]1CC[C@H]2[C@@H]3CCc4cc(O)ccc4[C@H]3CC[C@]12C [Estradiol valerate],1.07 ± 0.1
22,Cc1ccc(NC(=O)c2ccc(CN3CCN(C)CC3)cc2)cc1Nc1nc(-c2cccnc2)cs1 [Masitinib (AB1010)],1.084 ± 0.0069
23,CC(C)(C)c1cc(NC(=O)Nc2ccc(-c3cn4c(n3)sc3cc(OCCN5CCOCC5)ccc34)cc2)no1 [Quizartinib (AC220)],0.594 ± 0.04
